Shown are actives, neighbours in structure and some others; about 2.2% of the full set was active somewhere.
APP transl inh = APP translation inhibition; SH-SY5Y APP 5'UTR-luciferase reporter, luminescence; inhibition, % at 2 µM; 190,000 tested, 0.82% active; AID 1285;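 active = inhibition above a set limit, derived from the sample mean plus 3 SD, cut at about 45% in these data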
aSyn 5UTR inh = 5' untranslated region of α-synuclein, MLPCN primary screen; alpha-synuclein 5'UTR reporter, inhibitor activity; inhibition, % (tested at 7.5 µM); 300,000 tested, 0.82% active; AID 1813; in the data active = inhibition above about 60%;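 also: H4 neuroglioblastoma cells stably carrying SNCA 5'UTR luciferase fusion; 0% = DMSO wells and 100% = positive control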
BaF3 parental = counter-screen for JAK2V617F inhibitors: parental Ba/F3 viability inhibitors; CellTiter-Glo ATP luminescence; inhibition, % at 5.6 µM; 220,000 tested, 1.1% active; AID 1486;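 active = inhibition above a per-campaign cutoff, the mean inhibition of all tested compounds plus 3 SD, cut at about 27% in these data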;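 also: 0% = DMSO wells and 100% = JAK Inhibitor I control wells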
IEC-6 cytotox = kills IEC-6 intestinal cells in KLF5 counter-screen; IEC-6 cytotoxicity, luminescence viability; inhibition, % at 5 µM; 290,000 tested, 0.78% active; AID 1825; in the data active = inhibition above about 22%;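 also: 0% = plate median of test compound wells and 100% = cytotoxic reference compound wells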
KLF5 inh = inhibitors of KLF5 expression; DLD-1 KLF5 promoter-luciferase reporter, luminescence; inhibition, % at 5 µM; 290,000 tested, 0.23% active;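 active = inhibition above a per-plate limit of that plate's mean compound inhibition plus 3 SD, cut at about 60% in these data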;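 also: 0% = DMSO wells and 100% = LY294002 at 200 µM; higher means less KLF5 promoter-driven luciferase light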
Ba/F3 V617F tox = lowers viability of Ba/F3 cells expressing EpoR and JAK2V617F. ATP luminescence. inhibition, % at 5.6 µM. 220,000 tested, 1.1% active;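 active = inhibition above the campaign mean plus 3 SD over all tested compounds, cut at about 24% in these data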;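 also: cytokine-independent growth of Ba/F3 cells driven by EpoR plus mutant JAK2; 0% = DMSO-treated cells and 100% = JAK inhibitor I control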
* hit, by the source's call; ? = inconclusive; / = not tested or not shown.

SMILES | APP transl inh | aSyn 5UTR inh | BaF3 parental | IEC-6 cytotox | KLF5 inh | Ba/F3 V617F tox
CCn1c(SCc2nc3ccccc3c(=O)[nH]2)nnc1C(C)NC(=O)c1ccccc1F (configuration not stated) | -3 | 10 | 1 | -5 | -15 | -1
CC(NC(=S)NNS(=O)(=O)c1cccc([N+](=O)[O-])c1)c1ccccc1 (configuration not stated) | / | -4 | / | 2 | -14 | /
Cc1cccc2cc(-c3ccccc3)c(-c3ccccc3)c[n+]12 | 0 | 13 | 72* | 4 | 10 | 90*
Cc1ccc(CNCC(O)(c2ccccc2)c2ccc(Cl)cc2)cc1 (configuration not stated) | 5 | 3 | 29* | 7 | -15 | 19
COc1ccc2cc(/C=N/NC(=O)c3ccc(CN(c4cccc(Cl)c4Cl)S(C)(=O)=O)cc3)c(Cl)nc2c1 | -13 | 67* | 5 | -4 | -21 | -1
CCNC(=O)c1c(N)sc2c1CCCCC2 | 1 | -21 | 2 | 0 | -32 | -1
CCCCNC(=O)CN(c1cc(C(F)(F)F)ccc1Cl)S(C)(=O)=O | 3 | 6 | 0 | 2 | -17 | -3
Cc1ccc(NC2CCCN(C(=O)c3cnsn3)C2)cc1C (configuration not stated) | / | -1 | / | 0 | -12 | /
COc1ccnc2c1c(=O)n(Cc1ccccc1Cl)c(=O)n2C | / | -1 | / | -4 | -18 | /
O=C(CNC(=O)C1CCCCC1)NNC(=O)c1ccccc1Br | / | 5 | / | 1 | -22 | /
COc1cc(SC)ccc1C(=O)Nc1ccc(Cl)cn1 | -148 | 100* | 3 | -1 | -134 | 0
CN(C)c1ccc(/C=N/Nc2nc3ccccc3o2)cc1 | / | 67* | / | 0 | 43 | /
CCN1C(=O)[C@H]2[C@@H](c3ccc(-c4ccc(F)cc4)c(OC)c3)N3CCC[C@@]3(C(=O)OC)[C@H]2C1=O | / | 8 | / | / | / | /
O=C(CCCOc1ccccc1)N1CCCCC1 | -103 | 71* | 5 | -3 | -44 | 2
CCC(CC)C1C(C#N)=C(N)Oc2n[nH]c(C)c21 (configuration not stated) | 19 | 12 | 92* | -2 | -4 | -1
OC(COc1ccc(CNCCc2ccc(C(F)(F)F)cc2)cc1)CN1CCCCC1 (configuration not stated) | 14 | 82* | 103* | 99* | -16 | 102*
O=C(NCc1cccc(Cl)c1)c1cc(COc2ccc3ncccc3c2)on1 | 3 | 6 | 4 | 5 | -5 | 2
COc1ccc(CCNc2cc(N3CCN(C(=O)c4ccc(C)cc4)CC3)ccc2[N+](=O)[O-])cc1OC | -7 | 2 | 43* | -2 | -17 | 1
COc1ccc(C)cc1NC(=O)c1nnn(Cc2cccc(C(F)(F)F)c2)c1N | 1 | ? | 37* | -4 | 40 | 24*
CC1=NN(C(C#N)c2ccccc2C)C(C)(C)C1 (configuration not stated) | 7 | 4 | 4 | -3 | -25 | 6
CN1CCN(C(c2ccc(C(F)(F)F)cc2)c2ccc3cccnc3c2O)CC1 (configuration not stated) | / | 46 | / | 2 | 48 | /
O=C(CCc1ccccc1)Nc1ccc(F)cc1F | 47* | -68 | 4 | 1 | -77 | 1
NC(=O)COC(=O)CC(NC(N)=O)c1ccc(Cl)cc1 (configuration not stated) | -12 | 2 | -3 | 3 | -17 | -5
CC(C)(C)OC(=O)N[C@@H](Cc1ccccc1)C(=O)N1CCC(C(=O)N[C@@H](CCC(N)=O)C(=O)O)CC1 | / | -1 | / | -5 | -32 | /
COC(=O)c1c(-c2ccccc2)csc1NC(=O)c1c(-c2ccccc2)noc1C | 37 | 65* | 13 | -1 | 35 | 3
SMILES | APP transl inh | aSyn 5UTR inh | BaF3 parental | IEC-6 cytotox | KLF5 inh | Ba/F3 V617F tox
O=[N+]([O-])c1ccc(N/N=C/c2ccc[nH]2)cc1 | 65* | / | 33* | 6 | 5 | 60*
Cc1ccccc1-n1c(SCc2ccccn2)nc2n[nH]c(C)c2c1=N | -22 | 34 | 1 | -1 | -30 | 0
O=C(Nc1nnc(SCc2ccc(F)cc2)s1)c1ccccn1 | 44 | 63* | 14 | 78* | 4 | 3
OC(COc1ccccc1)CN1CCN(CC(O)COc2ccccc2)CC1 (configuration not stated) | -4 | 5 | 7 | -2 | -17 | 4
CCc1nnc(N/N=C/c2c(C)[nH]c3ccccc23)n1N | -17 | / | 13 | 102* | 21 | 19
CCOc1ccc(CC(=N)C2=C(O)CC(C)(C)CC2=O)cc1OCC | 8 | 0 | 5 | -3 | -27 | 0
O=C1C2CC=CCC2C(=O)N1CNc1ccccc1 (configuration not stated) | -2 | -16 | -3 | 0 | 9 | -5
O=C(Nc1ccc(Cl)cc1)Nc1ccccc1NS(=O)(=O)c1cccs1 | -9 | -4 | 62* | -4 | -21 | 2
CCN(CC)c1ccc(/C=C2\SC(=O)N(C(C)C)C2=O)o1 | / | -103 | 44* | 4 | -13 | 51*
COc1ccc(S(=O)(=O)N2CCCc3ccccc32)cc1OC | / | 10 | 1 | 4 | -29 | -1
O=S(=O)(NNC(=S)NCC1CCCO1)c1cc(Cl)ccc1Cl (configuration not stated) | / | -10 | / | 1 | -29 | /
COc1ccc(C(=O)NC(=O)Nc2cc(C)ccn2)cc1 | -159 | 72* | 3 | 7 | -156 | 3
N#CCCS(=O)(=O)c1nnnn1-c1ccccc1 | 9 | / | 3 | 7 | 4 | 25*
Cc1sc2nc3c4ccccc4c(NCc4ccco4)nn3c(=O)c2c1C | -136 | / | 4 | -7 | 26 | 4
CCOC(=O)c1c(-c2ccccc2)oc2cc(CN(C)C)c(O)c(CN(C)C)c12 | 53* | 56 | 2 | 4 | -17 | -1
O=C(CCC1CCCN(C(=O)c2cncs2)C1)NCc1ccc(F)c(F)c1 (configuration not stated) | 5 | -2 | 1 | -4 | -13 | -3
COc1ccc2nc(C)cc(N/N=C/c3ccc(F)cc3)c2c1 | / | 93* | / | 9 | -17 | /
O=C(COc1ccc(/C=N/NC(=O)c2cc3ccccc3o2)cc1Br)Nc1ccccc1 | -27 | 116* | 0 | -1 | 14 | -1
CCNC(=S)N=Nc1c(O)n(Cc2ccc(Cl)cc2)c2ccccc12 | 0 | -25 | 2 | -4 | -17 | -1
CCCCOc1ccc(CSCCN=C(N)N)cc1 | -41 | -58 | 76* | 2 | -21 | 38*
CC(=O)N1C=Cc2c(c(C)c3c([nH]c4ccccc43)c2C)C1 | / | / | 69* | 69* | 24 | 80*
CCOc1ccccc1/C=N/Nc1ccnc(=O)[nH]1 | / | -10 | / | 2 | -14 | /
CCC1CCCCN1S(=O)(=O)c1ccc(NC(=O)c2ccncc2)cc1 (configuration not stated) | / | -27 | / | 7 | -25 | /
CCOc1ccc(C(=O)c2ccncc2)cc1 | -9 | -1 | 1 | 1 | -16 | -4
Cc1ccc(C)c(N2CCN(S(=O)(=O)c3ccc(-c4ccc(=O)[nH]n4)o3)CC2)c1 | / | 7 | / | -7 | 11 | /
COc1ccc(S(=O)(=O)N2CCCC(C(=O)Nc3cccc(C(C)=O)c3)C2)cc1 (configuration not stated) | 0 | -31 | 8 | -3 | -42 | 5

Screens deposited in PubChem by several laboratories.
